The record followed here is PubChem BioAssay (NCI).

The panel holds about 83,000 compounds, 20% with a hit somewhere; the sample as a whole holds those more often.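 Method: cells in 96-well plates; compound added at one concentration; 48 h incubation; percent growth measured; values under 10 scored active.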 Unmarked numbers belong to inactive results. Calls of active or inactive are those of the source.

Test systems include NCI-H226 lung; NCI-H322M lung; HOP-62 NSCLC; NCI-H460 lung; HOP-92 NSCLC; A549/ATCC NSCLC; 786-0 renal; COLO 205 colon; DU-145 prostate; K-562 leukemia; MALME-3M melanoma; MDA-MB-231 breast; RXF 393 renal; SF-268 CNS; SF-295 CNS; SF-539 CNS; UACC-257 melanoma; M14 melanoma; HCT-15 colon; NCI-H522 lung.
What all share (test): NCI-60 one-dose screen, 48 h (100 = growth as untreated, 0 = no growth, -100 = all killed)
Conditions in all cases: 10 µM unless noted

Consider `CC(C)(C)Nc1nc2c(OCCc3ccccc3)cccn2c1-c1ccc(Cl)cc1`, for which the growth in the experiment on NCI-H226 lung is 12.4%; in the experiment with NCI-H322M lung, 24.6%; in the experiment with HOP-62 NSCLC, 32.4%; with NCI-H460 lung, 16%; in the experiment with HOP-92 NSCLC it was -24.9% (active); in the experiment with A549/ATCC NSCLC, 16%. In addition, the growth is 26.9% in the experiment with 786-0 renal; -3.99% (active) in the experiment with COLO 205 colon; 48.2% with DU-145 prostate; 5.28% (active) with K-562 leukemia; 1.51% (active) in the experiment with MALME-3M melanoma; 17.4% in the experiment on MDA-MB-231 breast. Besides, the growth in the experiment with RXF 393 renal was -15.3% (active); in the experiment on SF-268 CNS it was 45.5%; in the experiment with SF-295 CNS, 3.7% (active); with SF-539 CNS it was 21.7%; in the experiment with UACC-257 melanoma, 16.7%; in the experiment with M14 melanoma, 26.8%. Moreover, the growth in the experiment with HCT-15 colon is 3.86% (active).
Take `COC(=O)c1ccc(NC(=S)N2CCc3ccc([N+](=O)[O-])cc3C2)cc1O`: the growth is 100% in the experiment with NCI-H226 lung; 101% with NCI-H322M lung; 91.3% in the experiment on HOP-62 NSCLC; 114% in the experiment with NCI-H460 lung; 99.7% in the experiment on HOP-92 NSCLC; 99% in the experiment on NCI-H522 lung. Moreover, the growth in the experiment on A549/ATCC NSCLC was 106%; with 786-0 renal it was 109%; in the experiment on DU-145 prostate, 112%; with K-562 leukemia, 110%; in the experiment on MALME-3M melanoma it was 95.4%; in the experiment on MDA-MB-231 breast it was 94.5%. For the same compound, the growth is 110% in the experiment with RXF 393 renal; 103% in the experiment with SF-268 CNS; 102% in the experiment on SF-295 CNS; 103% with SF-539 CNS; 109% with UACC-257 melanoma; 102% with M14 melanoma. For the same compound, the growth with HCT-15 colon was 99.7%.
Take `CC(C)(C)OC(=O)N1C(=O)c2c(c3c4ccccc4[nH]c3c3ccc4ccccc4c23)C1=O`: the growth in the experiment on NCI-H226 lung is 61.3%; in the experiment with NCI-H322M lung, 52.8%; with HOP-62 NSCLC it was 52.2%; with NCI-H460 lung, 37.3%; in the experiment with HOP-92 NSCLC, 87.9%; in the experiment on NCI-H522 lung it was 47.2%. In addition, the growth with A549/ATCC NSCLC is 59.7%; in the experiment on 786-0 renal it was 77.1%; in the experiment with DU-145 prostate, 57.3%; in the experiment on K-562 leukemia, 42.2%; in the experiment with MALME-3M melanoma, 48.1%; in the experiment on MDA-MB-231 breast, 66.8%. Also, the growth was 59% in the experiment with RXF 393 renal; 63.3% in the experiment on SF-268 CNS; 50.2% in the experiment on SF-295 CNS; 62.1% in the experiment with SF-539 CNS; 77.2% in the experiment on UACC-257 melanoma; 37.3% with M14 melanoma. Further, the growth in the experiment on HCT-15 colon was 51.6%.
For `NS(=O)(=O)c1ccc(Nc2nc(Nc3ccccc3)nc(-n3nc(-c4ccccc4)cc3-c3ccccc3)n2)cc1`, the growth was 40.7% in the experiment with NCI-H226 lung; 57.2% with NCI-H322M lung; 63.7% with HOP-62 NSCLC; 5.81% (active) in the experiment with NCI-H460 lung; 26.8% in the experiment with HOP-92 NSCLC; 25.9% with A549/ATCC NSCLC. Moreover, the growth was 20.1% in the experiment with 786-0 renal; 9.92% (active) in the experiment on COLO 205 colon; 32.3% in the experiment on DU-145 prostate; 11.5% in the experiment with K-562 leukemia; 60% in the experiment with MALME-3M melanoma; 37% in the experiment with MDA-MB-231 breast. The growth in the experiment with RXF 393 renal was 22.8%; with SF-268 CNS, 37.8%; in the experiment with SF-295 CNS, 34.3%; in the experiment on SF-539 CNS, 37.2%; with UACC-257 melanoma, 59.6%; in the experiment on M14 melanoma, 26.5%. In addition, the growth in the experiment with HCT-15 colon was 18.3%.
On to `Cc1[nH]nc2ncc(C#Cc3cncc(C(=O)Nc4ccc(CN5CCN(C)CC5)c(C(F)(F)F)c4)c3)cc12`, for which the growth in the experiment with NCI-H226 lung was 3.71% (active); in the experiment with NCI-H322M lung, 44.3%; with HOP-62 NSCLC, 28.9%; in the experiment with NCI-H460 lung, 10.7%; in the experiment with HOP-92 NSCLC, -23% (active); with A549/ATCC NSCLC it was 23.9%. Besides, the growth in the experiment on 786-0 renal is 43.1%; with COLO 205 colon, -25.6% (active); in the experiment on DU-145 prostate, 36.4%; with K-562 leukemia it was 7.53% (active); in the experiment with MALME-3M melanoma, -28.5% (active); with MDA-MB-231 breast, -39.2% (active). For the same compound, the growth in the experiment on RXF 393 renal was -12.8% (active); with SF-268 CNS, 21.2%; in the experiment on SF-295 CNS, 34.2%; in the experiment with SF-539 CNS it was -3.8% (active); in the experiment on UACC-257 melanoma, 14.7%; in the experiment on M14 melanoma, -17.1% (active). Also, the growth in the experiment with HCT-15 colon is 12.5%.
`Fc1ccc(-c2nc(C(Cl)Cl)nc3cc(-c4ccccc4)nn23)cc1`: the growth with NCI-H226 lung was 74.7%; in the experiment on NCI-H322M lung, -41.6% (active); in the experiment on HOP-62 NSCLC, -19.5% (active); in the experiment with NCI-H460 lung, -67.6% (active); in the experiment on HOP-92 NSCLC it was 12.8%; in the experiment on NCI-H522 lung it was -41.4% (active). Besides, the growth was -45.1% (active) in the experiment on A549/ATCC NSCLC; 70% in the experiment with 786-0 renal; -18.2% (active) in the experiment with DU-145 prostate; 11.4% in the experiment on K-562 leukemia; -15% (active) in the experiment on MALME-3M melanoma; 11.8% in the experiment on MDA-MB-231 breast. Further, the growth with RXF 393 renal was -70.1% (active); in the experiment with SF-268 CNS it was 24%; in the experiment with SF-295 CNS, 6.38% (active); with SF-539 CNS it was 32.8%; with UACC-257 melanoma, 1.45% (active); in the experiment on M14 melanoma it was -40.7% (active). Moreover, the growth with HCT-15 colon was 4.01% (active).
As for `N/C(=N\c1nc2c(Br)cccc2s1)C(Br)Br`, the growth in the experiment on NCI-H226 lung was 48.9%; in the experiment with NCI-H322M lung, 31.8%; with HOP-62 NSCLC, 39.8%; in the experiment on NCI-H460 lung, -20.4% (active); in the experiment with HOP-92 NSCLC, -3.75% (active); in the experiment with A549/ATCC NSCLC, 21.8%. The growth is -14.3% (active) with 786-0 renal; 1.7% (active) in the experiment on COLO 205 colon; -21.8% (active) in the experiment on DU-145 prostate; 3.75% (active) in the experiment on K-562 leukemia; -36.7% (active) in the experiment on MALME-3M melanoma; -9.45% (active) with MDA-MB-231 breast. For the same compound, the growth in the experiment with RXF 393 renal is -51.1% (active); in the experiment on SF-268 CNS, 49.2%; in the experiment on SF-295 CNS, 11.8%; in the experiment with SF-539 CNS, -28.3% (active); in the experiment on UACC-257 melanoma, 51.4%; in the experiment with M14 melanoma, 10.9%. Also, the growth in the experiment with HCT-15 colon was -27.7% (active).
As to `Nc1ncc(-c2ccc3ncnc(N4CCc5cc(F)c(Cl)cc54)c3c2)cc1CO`, the growth in the experiment on NCI-H226 lung was 18.9%; with NCI-H322M lung, -2.33% (active); with HOP-62 NSCLC, 9.91% (active); in the experiment with NCI-H460 lung, 6.98% (active); in the experiment on HOP-92 NSCLC, -13.2% (active); with NCI-H522 lung, -18% (active). For the same compound, the growth is 3.94% (active) in the experiment on A549/ATCC NSCLC; 4.92% (active) in the experiment on 786-0 renal; 11.3% in the experiment with DU-145 prostate; 7.76% (active) in the experiment with K-562 leukemia; -25.8% (active) in the experiment on MALME-3M melanoma; 17% with MDA-MB-231 breast. For the same compound, the growth with RXF 393 renal was -26.6% (active); in the experiment on SF-268 CNS it was 8.31% (active); in the experiment on SF-295 CNS it was -11.5% (active); with SF-539 CNS it was -17.8% (active); with UACC-257 melanoma, 9.34% (active); with M14 melanoma, -3.69% (active). In addition, the growth with HCT-15 colon was 5.51% (active).
